APOBEC3A inh = inhibitors of human APOBEC3A DNA deaminase | recombinant A3A, FAM/TAMRA ssDNA deamination fluorescence | actives 0.41% (n = 330,000) | inhibition, % at 20 µM | AID 493011;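 active means at least 40% inhibition at 20 µM here, with at most 30% in a related deaminase screen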;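 further: plate controls were A3A with DMSO for no effect and wells lacking A3A enzyme for full effect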
Target sequence (P31941 whole entry, looked up): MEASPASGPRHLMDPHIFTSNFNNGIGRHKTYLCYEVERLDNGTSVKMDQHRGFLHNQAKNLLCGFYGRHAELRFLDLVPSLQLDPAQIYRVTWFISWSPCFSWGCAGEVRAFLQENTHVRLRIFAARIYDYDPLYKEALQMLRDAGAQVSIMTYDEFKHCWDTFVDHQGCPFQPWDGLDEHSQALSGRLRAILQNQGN
Bfl-1 A1 inh = inhibitors of the anti-apoptotic protein A1, read as caspase activation; MEF A1-2A-BIM cells, Caspase-Glo 3/7 luminescence, 3 h; percent of clofoctol response, vehicle zero; caspase activation, % (concentration not given with the values); actives 0.066% (n = 330,000);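 active means over half of replicate activation scores above 10%, or exactly half above 10 with the replicate mean above 10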
APOBEC3G inh = blocks human APOBEC3G single-stranded DNA deamination | recombinant A3G, ssDNA deamination FAM/TAMRA fluorescence | inhibition, % at 20 µM | actives 0.28% (n = 330,000);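 active means inhibition of at least 40% at 20 µM, with no more than 30% in the related APOBEC3A deaminase screen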;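 further: plate controls were DMSO wells with A3G for no effect and wells lacking A3G enzyme for full effect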
Target sequence (Q9HC16 whole entry, looked up): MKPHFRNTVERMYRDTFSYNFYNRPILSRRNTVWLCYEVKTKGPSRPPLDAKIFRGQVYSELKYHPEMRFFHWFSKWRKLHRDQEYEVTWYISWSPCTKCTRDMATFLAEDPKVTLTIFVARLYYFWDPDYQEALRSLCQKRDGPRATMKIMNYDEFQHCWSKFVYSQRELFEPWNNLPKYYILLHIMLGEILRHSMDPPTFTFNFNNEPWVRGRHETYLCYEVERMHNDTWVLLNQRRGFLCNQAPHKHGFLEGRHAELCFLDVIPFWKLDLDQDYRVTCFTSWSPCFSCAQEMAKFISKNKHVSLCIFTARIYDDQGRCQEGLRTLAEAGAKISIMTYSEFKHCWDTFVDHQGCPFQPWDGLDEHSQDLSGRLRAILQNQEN
beta cell repl = MIN6 beta-cell proliferation induction; proliferation, % at 10 µM; MIN6 cells proliferation, ATPlite luminescence, 48 h; cells starved in 0.2% serum; 100% = growth in 10% serum; actives 0.29% (n = 330,000);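 active means compounds whose signal lies at least 3.5 SD above the mean of all wells on their plate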;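 further: 0% = DMSO-treated cells in low-serum medium and 100% = 10% serum control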
APOBEC3A confirm = APOBEC3A (human) deaminase inhibition, confirmed; shares compounds with APOBEC3A inh; recombinant A3A, ssDNA deaminase UDG fluorescence assay; inhibition, % at 20 µM; actives 63% (n = 1,400); AID 493151;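 active means inhibition reaching a set limit, 80% of the first screen's cutoff, at 20 µM in any replicate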;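 further: plate controls were DMSO wells with A3A for no effect and wells lacking A3A enzyme for full effect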
UDG A3A counter = inhibits UDG, flagging false APOBEC3A inhibitors. shares compounds with APOBEC3A inh. UDG counterscreen, FAM/TAMRA uracil oligo fluorescence. inhibition, % at 20 µM. 1,000 tested, under 10 active. AID 504714; call rule not given here
* marks the source's active call; other numbers are inactive results. An excerpt weighted towards active compounds, which were near 1.1% of everything screened.

For CCN1/C(=C\C(C)=O)Sc2ccc(OC)cc21 the results were APOBEC3A inh 58*, Bfl-1 A1 inh 2, APOBEC3G inh 16, beta cell repl -2, APOBEC3A confirm 67* and UDG A3A counter 2.
Screening C[N+]12CCCCC1C(COC(=O)c1ccc3c(c1)OCO3)CCC2 (stereo not drawn) returned APOBEC3A inh 58*, Bfl-1 A1 inh 0, APOBEC3G inh 28, beta cell repl -1 and APOBEC3A confirm 48*.
`O=C(CNC(=O)OCc1ccccc1)Nc1ccc(F)cc1` gave APOBEC3A inh 67*, Bfl-1 A1 inh 0, APOBEC3G inh 20, beta cell repl 1, APOBEC3A confirm 70* and UDG A3A counter 1.
Screening CCN1CCN(c2ccc(S(=O)(=O)N3CCCCC3)cc2NC(=O)c2ccc([N+](=O)[O-])o2)CC1 returned APOBEC3A inh 53*, Bfl-1 A1 inh 0, APOBEC3G inh 5, beta cell repl -7 and APOBEC3A confirm 33*.
Screening CC(C)CCN1CCN(Cc2ccc(C#CCCO)cc2)CC1CCO (stereo not drawn) returned APOBEC3A inh -1, Bfl-1 A1 inh -1, APOBEC3G inh -4 and beta cell repl 1.
`Cc1ccccc1NC(=O)C1CCN(S(=O)(=O)c2cccs2)CC1` gave APOBEC3A inh 2, Bfl-1 A1 inh 1, APOBEC3G inh -2 and beta cell repl -1.
Cn1cnc(C(=O)N2CCN(c3ccccc3)CC2)c1C(=O)N1CCN(c2ccccc2)CC1 was read as APOBEC3A inh 59*, Bfl-1 A1 inh 1, APOBEC3G inh 16, beta cell repl -4, APOBEC3A confirm 67* and UDG A3A counter 2.
For C/C(=N\OCC(=O)N/N=C/c1ccc(C)cc1O)c1cccs1 the results were APOBEC3A inh 51*, Bfl-1 A1 inh -1, APOBEC3G inh -7, beta cell repl -6, APOBEC3A confirm -3 and UDG A3A counter 1.
For Cc1ccc(N=Nc2[nH]c3ccccc3c2O)cc1 the results were APOBEC3A inh 63*, Bfl-1 A1 inh -2, APOBEC3G inh 22, beta cell repl -1, APOBEC3A confirm 59* and UDG A3A counter -1.
`COCCN1C(=O)N(c2cccc(C)c2)C(=O)C1CC(=O)Nc1cc(OC)cc(OC)c1` (stereo not drawn) gave APOBEC3A inh 2, Bfl-1 A1 inh 0, APOBEC3G inh -2 and beta cell repl -2.
Screening COc1ccc(/C=N/OC(=O)Nc2ccccc2OC)cc1 returned APOBEC3A inh 97*, Bfl-1 A1 inh -6, APOBEC3G inh -3, beta cell repl -5, APOBEC3A confirm -64 and UDG A3A counter 6.
Cc1cccc(C)c1OCC(=O)NCc1nnc(SCC(=O)NC2CCCCC2C)n1C (stereo not drawn) was read as APOBEC3A inh 53*, Bfl-1 A1 inh 2, APOBEC3G inh 10, beta cell repl -1, APOBEC3A confirm 60* and UDG A3A counter 3.
Screening CCc1ccccc1NC1=NCC(=O)N1Cc1ccc2c(c1)OCO2 returned APOBEC3A inh -4, Bfl-1 A1 inh -1, APOBEC3G inh -10 and beta cell repl -1.
For CCCCN(C(=O)c1cnccn1)c1c(N)n(CCC)c(=O)[nH]c1=O the results were APOBEC3A inh 45*, Bfl-1 A1 inh 0, APOBEC3G inh 20, beta cell repl -1, APOBEC3A confirm 46* and UDG A3A counter -2.
For Cc1ccoc1C(=O)NCc1occc1C(=O)O the results were APOBEC3A inh 40, Bfl-1 A1 inh 0, APOBEC3G inh 10, beta cell repl -5 and APOBEC3A confirm 28.
Cc1ccc(C)c(C(=O)CSc2nnnn2C(C)C)c1 was read as APOBEC3A inh -3, Bfl-1 A1 inh 1, APOBEC3G inh -2 and beta cell repl 1.
For O=C1ON=C(c2ccccc2[N+](=O)[O-])/C1=C/c1cccc([N+](=O)[O-])c1O the results were APOBEC3A inh 57*, Bfl-1 A1 inh 0, APOBEC3G inh 17, beta cell repl 3, APOBEC3A confirm 83* and UDG A3A counter -1.
`CCn1c(C)[n+](Cc2ccccc2)c2ccc(Cl)cc21` gave APOBEC3A inh 60*, Bfl-1 A1 inh 1, APOBEC3G inh 20, beta cell repl 1, APOBEC3A confirm 73* and UDG A3A counter -1.
O=C(c1ccc(S(=O)(=O)N2CCCCC2)cc1)N1CCN=C1SCc1cccnc1 was read as APOBEC3A inh 50*, APOBEC3G inh -1, beta cell repl -3, APOBEC3A confirm 7 and UDG A3A counter 5.
For Cc1[nH]c2ccccc2c1/C=C(\C#N)C(=O)NC(C)c1ccccc1 (stereo not drawn) the results were APOBEC3A inh 41*, Bfl-1 A1 inh 0, APOBEC3G inh 9, beta cell repl 2, APOBEC3A confirm 72* and UDG A3A counter 1.
For CC(C)[C@H](NC(=O)c1ccco1)C(=O)OCc1cc(=O)n2c(n1)sc1ccccc12 the results were APOBEC3A inh 63*, Bfl-1 A1 inh -1, APOBEC3G inh 17, beta cell repl -2, APOBEC3A confirm 39* and UDG A3A counter -2.
For COc1ccc2cc(C)c3nnc(SCC(=O)Nc4cc(OC)c(OC)cc4C(=O)O)n3c2c1 the results were APOBEC3A inh 99*, Bfl-1 A1 inh 1, APOBEC3G inh -1, beta cell repl -4, APOBEC3A confirm 0 and UDG A3A counter 0.
COc1ccc(NC(=O)CN(C)C(=O)c2cccc(S(=O)(=O)N3CCN(C)CC3)c2)cc1 was read as APOBEC3A inh 55*, Bfl-1 A1 inh 0, APOBEC3G inh 7, beta cell repl 10 and APOBEC3A confirm 16.
Screening O=C(NC1CCCCCCC1)C1c2ccccc2C(=O)N1Cc1ccco1 (stereo not drawn) returned APOBEC3A inh -3, Bfl-1 A1 inh -1, APOBEC3G inh -6 and beta cell repl 4.
`COC(=O)C1=C(C)N(Cc2ccccc2)C(=NCC(C)C)N[C@H]1c1cccc(C(F)(F)F)c1` gave APOBEC3A inh 48*, Bfl-1 A1 inh 1, APOBEC3G inh 16, beta cell repl -6, APOBEC3A confirm 75* and UDG A3A counter 3.
Screening COc1ccc(N=Nc2[nH]c3ccc(C)cc3c2O)cc1 returned APOBEC3A inh 75*, Bfl-1 A1 inh -1, APOBEC3G inh 21, beta cell repl 2, APOBEC3A confirm 52* and UDG A3A counter 0.
`Clc1ccc(N=c2ssnc2Cl)nc1` gave APOBEC3A inh -1, Bfl-1 A1 inh 0, APOBEC3G inh 20 and beta cell repl -6.
`COc1ccc2oc(C(=O)OCC(=O)Nc3cccc(S(=O)(=O)N4CCOCC4)c3)c(C)c2c1` gave APOBEC3A inh 43*, Bfl-1 A1 inh -1, APOBEC3G inh -2, beta cell repl -4, APOBEC3A confirm 15 and UDG A3A counter 2.
Cn1c(SCC(=O)NCc2ccco2)nnc1-c1ccccc1 was read as APOBEC3A inh 2, Bfl-1 A1 inh -1, APOBEC3G inh -3 and beta cell repl -3.
Screening COc1ccc(/C(C)=N/NC(=O)c2cc(C)[nH]n2)c(OC)c1 returned APOBEC3A inh -3, Bfl-1 A1 inh 0, APOBEC3G inh 0 and beta cell repl -2.

High-throughput results: PubChem BioAssay, several laboratories
